# Screening results (PubChem)
# Pf Dd2 growth – blocks in vitro growth of P. falciparum Dd2 | 4.3% of 120,000 active | Potency, µM (doses to about 28.9 µM), without a hit: top-dose activity, negative = inhibition, actives largely listed as inhibitors | P. falciparum Dd2 growth, SYBR Green, 72 h; active = well fitted inhibition curve with a large enough effect;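 note: plate controls were DMSO vehicle for no effect and reference drug for full effect; nearly all actives have a fitted effect of over 65% in size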
#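 Readout: SYBR Green fluorescence, 485 nm excitation, 535 nm emission, after ~16 h lysis at 37C. Before that, Dd2-infected red cells (2.5% hematocrit) grew 72 h with compound, 29 uM top final concentration.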
# * = called active by the depositor; i = inactive; [ ] = another dose, or the depositor's remark. This excerpt belongs to a sample that is enriched for hits. Potency is the fitted concentration of half-maximal effect.
SMILES,Pf Dd2 growth
COc1cccc(N2CCN(S(=O)(=O)c3cc(-c4cc(C)no4)ccc3C)CC2)c1,i
Cc1nc(C)c(C(=O)N(C)C2CCc3nn(CC4CC4)c(=O)n3CC2)s1 (stereo not given),42%
COc1ccc(C2Cn3cnc(C(=O)N4CCC(C(=O)NC(C)c5ccccc5)CC4)c3CO2)cc1 (stereo not given),-18%
Cc1cccc(NC(=O)Cn2ccn3nc4c(c3c2=O)CCCCC4)c1C,i
COc1ccc(-c2cc(N3CCC(NC(=O)Cc4ccccc4)CC3)n[nH]2)cc1,-8%
Cc1cccc(NC(=O)N2CCC(CCNC(=O)Cc3ccccc3F)CC2)c1,-14%
CN(Cc1cnc2ccccc2c1)C(=O)c1ccc(CCC(C)(C)O)cc1,-29%
CC(=O)N1CCC(Oc2ccc(Cl)cc2C(=O)N(C)Cc2csc(C)n2)CC1,-5%
COc1cccc(S(=O)(=O)N2CCN(C3CCN(C)C3=O)CC2)c1 (stereo not given),17%
Cc1ccc(C(=O)Nc2ccc(F)cc2)cc1S(=O)(=O)N1CCCCCC1,-37%
COc1ccc(-c2nc(-c3c(C)noc3C)cc3c2cc(-c2ccccc2)n3C)cn1,-26%[44.1 µM]
O=C1CCC(C(=O)N2CCCn3nc(C(=O)Nc4ccccc4)cc3C2)=NN1,-4%
CC(C)CC(=O)N1CCC2(C1)C(=O)N(C)c1ccccc12 (stereo not given),4%
COCC1CN(C2CCC2)CC12CCN(C(=O)Cc1ccccc1OC)CC2 (stereo not given),13µM*
Cc1ccc(NC(=O)C2CCCN2S(=O)(=O)c2cccc3nsnc23)c(Br)c1 (stereo not given),7.1µM*
Cc1cc(CNC(=O)[C@@H]2CCC[C@@H](N(C)C)CN(C)C(=O)C2)no1,-11%[44.1 µM]
O=C1NC[C@@H](CCC(=O)N2CCCCC2)N2C[C@@H](NC(=S)Nc3ccc(Cl)cc3)C[C@@H]12,6.3µM*
Cn1cnc(CN2CCNc3cc(Nc4ccccc4)ncc3C2)c1,i
CCN1CCN(Cc2c(O)ccc3c(=O)c(Oc4ccccc4Cl)c(C(F)(F)F)oc23)CC1,0.25µM*
O=C(Cc1ccc(F)cc1)N1CCC(c2nn(Cc3ccccc3)c(=O)[nH]2)CC1,-13%
NC(=O)C1CCN(C(=O)[C@H]2C[C@@H](O)[C@H](O)[C@@H]3N=C(Nc4ccc(F)cc4)S[C@@H]32)CC1,25%
O=[S+]([O-])(Nc1ccccc1)c1ccc2c(c1)OCCN(Cc1cscn1)C2,i
CN(C)CCNC(=O)C[C@@H]1CCNC[C@@H]1Cc1cc(-c2ccc(C(C)(C)C)cc2)on1,i
CC(C)CNC(=O)N1C[C@@H](Oc2cccnc2)C[C@@H]1C(=O)N1CCOCC1,18%
Cc1cc(C(=O)N2CCCC(Cc3noc(-c4cnccn4)n3)C2)n[nH]1 (stereo not given),i
SMILES,Pf Dd2 growth
CO[C@@H]1CO[C@H]2[C@@H]1OC[C@@H]2n1nnnc1C(C)C,14%[44.1 µM]
CCc1cccc(NC(=O)c2cc3c(=O)oc4ccc(C)cc4c3s2)c1,68%
COc1cccc(-c2cc3c(=O)n(CCNC(=O)c4ccccc4F)ccn3n2)c1,13µM*
O=C1[C@@H]2C[C@@H](CN2Cc2nccs2)Oc2ccccc2N1CC1CC1,i
Cc1ccccc1-c1nc2cc(NC(=O)Cc3ccc(Cl)cc3)ccc2o1,3%
COc1ccc(-n2nc(C(=O)N3CCN(c4ccc(F)cc4)CC3)c3c4ccccc4n(C)c3c2=O)cc1,27%
CCN(CC)CCNC(=O)Cn1ncc2c3ccccc3n(Cc3ccc(Cl)cc3)c2c1=O,5µM*
CC(C)CN1CCN(c2ccc(Cl)nn2)C(=O)C1,-5%[44.1 µM]
COc1cccc(CNC(=O)[C@@H]2C[C@@H](O)CN2C2CCN(C(=O)C3CCCC3)CC2)c1,i
COC(=O)c1ccc2c(c1)N(Cc1ccc(F)cc1)C(=O)c1ccccc1S2,5%
CCc1ccccc1NC(=O)Cn1cc(C(=O)c2ccncc2)c(=O)c2cc(C)ccc21,i
Cc1ccccc1Cn1c(SCc2ccc(C(=O)NC(C)c3ccccc3)cc2)nc2ccncc21 (stereo not given),6.3µM*
c1cncc(-c2nc3ccncc3[nH]2)c1,-17%[44.1 µM]
CCCCN1CCN(C(=O)c2cc(Cl)c(C)c(Cl)c2)CC1=O,-7%
COCC(=O)Nc1nc2c(s1)C[C@@H]1[C@](C)(CO)[C@H](O)CC[C@@]1(C)[C@@H]2CC(=O)NC(C)C,i
CN(CCNC(=O)CN1CC2CC(C1)[C@H]1CCCC(=O)N1C2)C1CCCCC1 (stereo not given in full),-14%
Cc1ncccc1OC1(C(=O)N2CCCC2c2nc(C(C)C)no2)CCNCC1 (stereo not given),-5%
COc1ccc(-c2cc(-c3cccc(C(N)=O)c3)cn3cncc23)cc1,3.5µM*
CCCCc1ccc(Nc2cc(C)nc(-n3nc(C)cc3C)n2)cc1,2.8µM*
COCC[C@]1(O)CCN(C(=O)c2cccc(S(N)(=O)=O)c2)C[C@H]1C,1%
CC(=O)Nc1ccc(CN2CCC3(CN[S+](=O)([O-])c4ccccc4N3)C2)cc1 (stereo not given),-10%
CCc1ccc2nc(N3CCC(C(=O)O)CC3)sc2c1,21%
O=C(NC1CCc2ccccc21)c1ccc(CN2C(=O)NC3(CCOCC3)C2=O)cc1 (stereo not given),i
O=C(CCn1cccn1)N1CCC2(CC1)CN(Cc1ccccc1)CC2CO (stereo not given),21%
O=C(CC1CCOCC1)N1CCN(Cc2cccc(F)c2)CC1,48%
SMILES,Pf Dd2 growth
CSc1nc(Nc2ccc(C)cc2C)cc(-c2ccccc2)n1,-28%
COCCN1C(=O)CC[C@]2(C(=O)NCc3cccc(Cl)c3)CCCC[C@@H]12,-3%
Cc1c(-c2ccccc2)c(=O)oc2ccc(OC(=O)N3CCOCC3)cc12,i
COCCN1CCC2(CCC1=O)CCN(C(=O)Nc1c(C)cccc1C)CC2,22%
CC(=O)N1CCCc2ccc(NS(=O)(=O)c3cccc(Cl)c3)cc21,5%
CC1=C[C@@H](CNCc2ccccc2O)[C@H](C(C)C)C[C@H]1Cc1nc2c(C)cccc2[nH]1,-25%[44.1 µM]
O=C1CCCCC(CNC(=O)c2ccccc2)N1 (stereo not given),43%
COc1cccc(C(=O)NCCC2CCN(C(=O)Nc3ccc(C)c(F)c3)CC2)c1,-29%
COc1ccc(-c2ccc3c(c2)C(=O)N2CCN(C(=O)C4CCCCC4)C[C@@H]2C(=O)N3)cc1,i
O=C(NCCN1CCCCC1)c1ccc(Cn2c(SCc3ccccc3)nc3cccnc32)cc1,5µM*
CCNC(=O)N1C[C@H]2OC(=O)N(Cc3ccc(OC)c(OC)c3)[C@H]2C1,3%
Cc1ccc(Cn2cc(S(=O)(=O)c3ccccc3)c(=O)c3cc(F)c(N4CCOCC4)cc32)cc1,10µM*
CC(=O)NC1CC2(CCN(C(=O)c3c(C)noc3C)CC2)c2ccccc21 (stereo not given),23%
F[C@@H]1CN(C2CCOCC2)C[C@@H]1OCc1nc2ccccc2[nH]1,36%[44.1 µM]
O=C(Nc1ccc(F)c(F)c1)C1CCCN(S(=O)(=O)c2cccc3nonc23)C1 (stereo not given),31%
O=C(c1ccc(Cl)cc1)N1CC2(CCN(C3CCCCC3)CC2)Cc2ccccc21,7.1µM*
CCOCCCNc1nc2c(S(=O)(=O)c3ccc(CC)cc3)nnn2c2ccc(Cl)cc12,-9%
Cc1ccc(OCCSc2nc3ccc(NC(=O)c4ccc(F)cc4)cc3s2)cc1,21%
Cc1cn2nc(C(=O)NCc3cc(F)cc(F)c3)cc2c(=O)[nH]1,10%
CN(CC1CCOC1)S(=O)(=O)c1ccc(Cl)s1 (stereo not given),29%[5.79 µM]
